Bioassay records: PubChem BioAssay, several laboratories
In the library only some 1.5% were active in any assay of this set; here they are far more common.
NALP1 yeast inh = NALP1 inflammasome inhibitors in reconstituted yeast, colorimetric, S. cerevisiae, triplicate retest | S. cerevisiae NALP1/ASC/caspase-1 growth, X-gal OD620, 72 h | inhibition, % at 10 µM | 280,000 compounds, 0.61% hits | AID 2071, 2009; in the data active means inhibition mostly above about 24%, no sharp cut-off; inactive means mostly below about 32%
JMJD2C inh = inhibitors of GASC-1 histone demethylase, primary screen, biochemical, fluorescence, DELFIA europium; Lysine-specific demethylase 4C (Homo sapiens), Q9H3R0; GST-JMJD2C(1-420) H3K9me3 demethylation; inhibition, % at 2.35 µM; 330,000 compounds, 0.069% hits;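 active means more than half of a compound's replicate wells show inhibition beyond 50%, single wells judged on their own value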;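 further: signal counts dimethyl H3K9 product captured on neutravidin plate; 0% = median of DMSO wells and 100% = 0.3 times that DMSO median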
HDAC3 inhib = HDAC3 deacetylase inhibitors, primary screen, biochemical, fluorescence, cell-free homogeneous; recombinant HDAC3, fluorogenic peptide/trypsin coupled; Histone deacetylase 3 (Homo sapiens), O15379; AID 2718, 2010; 320,000 compounds, 0.15% hits; inhibition, % at 8.3 µM; in the data active means inhibition above about 26%, passing the limit was not always enough
Target sequence (O15379 whole entry, looked up): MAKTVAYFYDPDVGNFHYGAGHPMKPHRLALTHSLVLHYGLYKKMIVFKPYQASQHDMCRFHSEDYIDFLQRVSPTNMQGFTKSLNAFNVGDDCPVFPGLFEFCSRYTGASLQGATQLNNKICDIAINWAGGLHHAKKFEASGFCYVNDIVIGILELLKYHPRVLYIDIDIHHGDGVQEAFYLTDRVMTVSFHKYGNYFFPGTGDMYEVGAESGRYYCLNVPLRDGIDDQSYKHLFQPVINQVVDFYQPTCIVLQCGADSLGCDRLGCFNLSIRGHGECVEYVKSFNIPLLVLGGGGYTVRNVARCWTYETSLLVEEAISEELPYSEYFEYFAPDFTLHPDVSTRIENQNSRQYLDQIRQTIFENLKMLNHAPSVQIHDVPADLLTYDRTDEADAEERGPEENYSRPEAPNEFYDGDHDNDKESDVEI
Efflux pump inh = inhibitors of Candida efflux pumps in yeast, primary screen, S. cerevisiae, Nile Red, multiplex. AID 485275, 2010. S. cerevisiae Candida pump triplex. 330,000 compounds, 0.44% hits. inhibition, % at 10 µM;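 active means plate passing quality check with inhibition over a set limit, or well fluorescence over plate mean plus 4 SD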;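 further: Nile Red retained in pooled yeast measured as flow cytometry median fluorescence; 0% = buffer negative control and 100% = Enniatin B positive control; higher means more Nile Red kept so more efflux inhibition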
NALP3 yeast inh = NALP3 inflammasome inhibitors in reconstituted yeast, primary screen, luminescence, uHTS; Yeast reconstituted NLRP3/ASC/caspase-1, beta-gal luminescence, 24 h; inhibition, % at 10 µM; 330,000 compounds, 0.39% hits; AID 2825, 2010;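 active means inhibition of 50% or more; inactive means inhibition below 50%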;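 further: plate controls were induced DMSO wells for no effect and uninduced yeast grown without galactose for full effect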
PolyA inhibitor = polyadenylation inhibitors in yeast reporter cells, primary screen, luminescence, S. cerevisiae. 300,000 compounds, 0.02% hits. activity score, % at 12 µM. AID 1875, 2009. S. cerevisiae SKY197-pL101 polyadenylation reporter, beta-gal luminescence; efflux-impaired pdr1/pdr3 knockout yeast; score 100 = 6 SD above DMSO;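 active means lowest replicate activity score at least 50, where 100 means six control SD above control mean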;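 further: yeast exposed to compound for 9 h at 30 °C; higher score means more reporter readthrough which indicates perturbed polyadenylation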
Cmpd fluor yeast = flagged as fluorescent in efflux inhibitor counter-screen; shares compounds with Efflux pump inh; fluorescence ratio to DMSO, % at 10 µM; S. cerevisiae AD/pABC3, compound fluorescence, flow cytometry; 1,700 compounds, 4% hits;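 active means fluorescence ratio to DMSO above its plate's cutoff, the plate mean ratio plus 5 SD, cut at about 210% in these data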;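 further: unstained yeast with no Nile Red so the signal is compound autofluorescence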
Mdr1 pump inh = inhibitors of Candida albicans Mdr1 efflux, confirmation, flow cytometry, singleplex, Cherry Pick1 set | S. cerevisiae AD/CaMDR1, Nile Red efflux | inhibition, % at 10 µM | shares compounds with Efflux pump inh | AID 588518, 2011 | 1,700 compounds, 1% hits; in the data active means inhibition above about 26%;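 further: 0% = DMSO vehicle and 100% = reference inhibitor; higher means more Nile Red retained so more efflux inhibition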
Cdr2 pump inh = inhibitors of Candida albicans Cdr2 efflux pump, confirmation, S. cerevisiae AD/CaCDR2, flow cytometry, cherry pick 1, singleplex | shares compounds with Efflux pump inh | Nile Red retention | Nile Red retention ratio vs DMSO, % at 10 µM | 1,700 compounds, 4% hits; in the data active means Nile Red retention ratio vs DMSO above about 190%;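 further: higher ratio means more blocking of Cdr2 efflux of the dye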
Cdr1 pump inh = inhibitors of Candida albicans Cdr1 efflux pump, confirmation, S. cerevisiae AD/CaCDR1, flow cytometry, cherry pick 1, singleplex; AID 588522, 2011; shares compounds with Efflux pump inh; Nile Red efflux; 1,700 compounds, 1% hits; inhibition, % at 10 µM;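 active means inhibition above the screen-wide mean plus twice its standard deviation, cut at about 32% in these data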
Starred values were filed as active, the others as inactive; u = inconclusive; x = not tested or not shown; + = active, no number.

SMILES | NALP1 yeast inh | JMJD2C inh | HDAC3 inhib | Efflux pump inh | NALP3 yeast inh | PolyA inhibitor | Cmpd fluor yeast | Mdr1 pump inh | Cdr2 pump inh | Cdr1 pump inh
O=c1[nH]c(C2CCN(S(=O)(=O)c3ccc4c(c3)OCCO4)CC2)nc2c1nnn2Cc1ccccc1F | 6 | -11 | -1 | 1.0* | 20 | -15 | 110 | 0 | 121 | 0
CC(=O)c1ccc(Oc2ccc(C(C)=O)cc2)cc1 | 5 | 0 | 7 | 0 | 25 | 12 | x | x | x | x
CCC(Cc1ccccc1)NC(=O)C1=C(C)C(=O)OC12CCC(C)CC2 (centres undefined) | -15 | 2 | -3 | 0 | -17 | 33 | x | x | x | x
COc1ccccc1NC(=O)c1cc(Cl)ccc1NC(=O)c1ccco1 | -13 | 2 | -18 | 0 | 8 | -12 | x | x | x | x
O=S(=O)(c1cccc2cccnc12)N1CCN(c2ccccc2)CC1 | 5 | -26 | -3 | 17* | 29 | 12 | 110 | 0 | 102 | 0
O=c1cc(COc2ccc(Cl)c(Cl)c2)nc2sccn12 | -3 | 1 | -3 | 0.9* | 26 | -9 | 124 | 0 | 114 | 0
COc1ccc(-c2csc(NC(=O)Cc3cccc4ccccc34)c2C(=O)O)cc1 | -12 | 3 | x | x | x | 6 | x | x | x | x
CC[n+]1c(/C=C/C=C/N(C(C)=O)c2ccccc2)sc2cc(OC)ccc21 | 8 | -1 | 45* | 3.5* | x | x | 346* | 2 | 123 | 1
O=C(Nc1ccc(O)cc1C(=O)O)c1ccc(NC(=O)c2ccco2)cc1 | x | -8 | 11 | 0 | 12 | x | 107 | 0 | 95 | 0
Cc1c(Cc2ccccc2)c(NCCN(C)C)n2c(nc3ccccc32)c1C#N | 39 | 3 | -8 | 0 | 45 | -112 | x | x | x | x
COC(=O)c1ccccc1NC(=S)N(Cc1ccc2c(c1)OCO2)Cc1cc2ccc(OC)cc2[nH]c1=O | 31 | 6 | 11 | 6.4* | 19 | 8 | 99 | 0 | 96 | 0
CCN(CC)c1ccc(CNc2ccc(Br)cn2)cc1 | 5 | 3 | 5 | 0 | 29 | 17 | x | x | x | x
COCCCn1c(SCC(=O)OC2CCCCC2)nnc1-c1cccs1 | 1 | -4 | 1 | 1.3* | 2 | 0 | 96 | 0 | 120 | 0
O=C(COc1ccc2c(c1)OCO2)Nc1ccccc1C(F)(F)F | 16 | -6 | 5 | 0 | 29 | -19 | x | x | x | x
Cc1ccc(NC(=O)COC(=O)[C@H](C)NC(N)=O)c(C)c1 | -18 | 7 | 0 | 0 | 8 | 14 | x | x | x | x
Cc1ccc2nc(-c3ccccc3)cc(C(=O)N3CCN(S(=O)(=O)c4c(C)noc4C)CC3)c2c1 | x | -3 | -7 | 1.1* | 14 | x | 104 | 0 | 103 | 0
CC(=O)c1ccc(N2CCN(S(=O)(=O)c3cn(C)c(C)n3)CC2)cc1 | 4 | 4 | 2 | 0 | 11 | 16 | x | x | x | x
Cc1ccc(-c2cc(N)n(-c3ccc(C)cc3)n2)cc1 | 8 | 3 | -6 | 0 | 29 | 1 | x | x | x | x
CC(C)C[C@H](NC(=O)c1nc[nH]c1C(=O)N(C)Cc1ccccc1)C(=O)OC(C)(C)C | 7 | 6 | u | 0.9* | -14 | 1 | 116 | 1 | 133 | 1
Cc1ccc(C)c(N2CCN(C(=O)C3CCCN(c4ncnc5c4nc4n5CCCCC4)C3)CC2)c1 (centres undefined) | 7 | 7 | 14 | 2.5* | 22 | 16 | 79 | 0 | + | 0
CC(CNC(=O)c1ccc(OC2CCN(Cc3ccccn3)CC2)cc1)c1ccccc1 (centres undefined) | 8 | 2 | -1 | 5.3* | 13 | -1 | 102 | 0 | 96 | 0
COc1ccc(NC(=O)NCc2ccccn2)c(OC)c1 | 15 | -7 | -12 | -4 | 17 | -4 | x | x | x | x
Cc1ccccc1NC(=O)CSc1nnc(C2CC2)n1CC1CCCO1 (centres undefined) | 14 | -5 | 3 | 0 | -4 | 15 | x | x | x | x
CCCCNC(=O)Oc1cc(CCl)on1 | 0 | 5 | -6 | 0 | -14 | -5 | x | x | x | x
OC(COCC1COc2ccccc2O1)CN1CCN(c2ccccc2)CC1 (centres undefined) | -7 | -3 | x | 1.0* | 29 | -6 | 101 | 0 | 97 | 0
SMILES | NALP1 yeast inh | JMJD2C inh | HDAC3 inhib | Efflux pump inh | NALP3 yeast inh | PolyA inhibitor | Cmpd fluor yeast | Mdr1 pump inh | Cdr2 pump inh | Cdr1 pump inh
Cc1ccc(S(=O)(=O)Nc2ccc3c(c2)C(=O)NC3=O)cc1[N+](=O)[O-] | 16 | -2 | -11 | 0 | 23 | 4 | x | x | x | x
O=C(Nc1ccnc(-c2cccnc2)n1)c1cccc(Cl)c1Cl | -10 | -16 | 1 | 1.0* | 28 | 18 | 118 | 1 | 116 | 0
O=C(COC(=O)CC1CCCC1)Nc1ccccc1[N+](=O)[O-] | x | 6 | 4 | 0.9* | 23 | x | 89 | 0 | 100 | 0
COc1ccc2cnn(-c3ccc(OC(F)(F)Cl)cc3)c(=O)c2c1OC | 17 | 6 | -1 | 0 | 20 | 0 | x | x | x | x
Cc1ccc2c(c1)c(/C=C/c1cc[n+](C)cc1)c(C)n2C | 7 | -2 | 14 | 25* | 26 | -8 | + | 32* | 290* | 16
CN(CCOc1ccccc1)C(=S)Nc1ccc(OC(F)F)cc1 | -5 | 28 | -1 | 0 | 29 | 2 | x | x | x | x
O=C(COCC(=O)N/N=C/c1ccc(F)cc1)N/N=C/c1ccc(F)cc1 | 8 | 2 | 0 | 1.8* | 7 | 20 | 94 | 0 | 100 | 0
CCCCNC(=O)OCC(CC)NC(=O)OC(C)C (centres undefined) | 18 | -16 | 3 | 1.9* | 6 | -8 | 101 | 0 | 106 | 0
CCNC(=O)N(C)C[C@H]1N[C@@](CC)(C(=O)OC)[C@H]2C(=O)N(C)C(=O)[C@@H]12 | x | -8 | -2 | 0 | 7 | x | x | x | x | x
O=C(c1cccc(C(F)(F)F)c1)C1CCCN(C(=O)CCc2cnccn2)C1 (centres undefined) | 16 | -11 | 8 | 0 | 12 | 9 | x | x | x | x
COc1cc(OC)c(C2CC(=O)N3CN(c4ccccc4C)CSC3=C2C#N)cc1OC (centres undefined) | 35 | -11 | 2 | 0 | 21 | -15 | x | x | x | x
